Screen size: about 200,000 compounds; about 670 (0.34%) were called active. Cut-off read from the data, not from the text of the source: active = activation above about 22%; inactive = the rest. For the sample, actives were picked, then their nearest neighbours and some compounds at random.

Chain of Peroxisome proliferator-activated receptor gamma (Homo sapiens) (P37231 whole entry, looked up, the tested form may be a part): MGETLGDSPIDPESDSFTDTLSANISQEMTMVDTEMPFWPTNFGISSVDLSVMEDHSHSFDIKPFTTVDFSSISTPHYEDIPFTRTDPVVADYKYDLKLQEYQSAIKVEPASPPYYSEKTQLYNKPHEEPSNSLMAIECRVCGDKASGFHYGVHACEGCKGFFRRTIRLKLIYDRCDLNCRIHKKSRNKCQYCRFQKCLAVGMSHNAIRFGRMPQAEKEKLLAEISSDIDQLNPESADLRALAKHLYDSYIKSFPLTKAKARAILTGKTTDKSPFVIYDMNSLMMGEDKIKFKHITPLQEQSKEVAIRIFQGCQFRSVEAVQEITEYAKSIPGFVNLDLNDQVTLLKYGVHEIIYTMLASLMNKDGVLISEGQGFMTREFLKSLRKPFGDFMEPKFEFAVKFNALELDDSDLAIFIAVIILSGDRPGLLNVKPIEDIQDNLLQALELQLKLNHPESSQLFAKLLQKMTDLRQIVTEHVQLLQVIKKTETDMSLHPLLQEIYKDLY

The experiment addresses Peroxisome proliferator-activated receptor gamma (Homo sapiens) (UniProt P37231). The experiment in a line: agonists of PPARg-SRC-2 recruitment, primary screen, biochemical, HTS (AID 1032).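 Note: 0% = vehicle and 100% = reference agonist.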 The following applies: PPARgamma LBD-SRC-2 recruitment, at 8 µM, stronger effect = higher value.
`CCn1cc(CNC(=O)c2cc([N+](=O)[O-])c(C)c([N+](=O)[O-])c2)cn1`: the activation was -6.4% (inactive).
For `CCCCOC(=O)c1ccc(NC(c2ccc(C)cc2)P(=O)(OC)OC)cc1` (centres undefined) the value was 7.71% (inactive).
For `CC(C)CNC(=O)COC(=O)c1ccccc1OCC(=O)Nc1ccc(Br)cc1` the value was 23.8% (active).
For `CCc1cccc(OC2OC(CO)C(O)C(O)C2NC(C)=O)c1` (centres undefined) the value was 9.45% (inactive); for `CCOC(=O)N1CCC(=NNC(N)=O)CC1`, 3.39% (inactive).
With `Cc1c(-c2ccccc2)nc(N)c(C#N)c1-c1cccs1`, the activation was 6.63% (inactive).
For `CSc1nc(N)c(C#N)c(-c2ccccc2Cl)c1C#N` the value was -6.37% (inactive).
Regarding `CN1CCN(C(c2cc3cc4c(cc3[nH]c2=O)OCCO4)c2nnnn2C2CCCC2)CC1` (centres undefined), the activation was 4.65% (inactive).
With `COC(=O)c1[nH]c2ccccc2c1NS(=O)(=O)c1ccc(OC)cc1OC` the figure was 13.7% (inactive).
With `CC1=C(C)C(=O)OC(C(C)C2CCC3C4CC=C5CC(OC6OC(COC7OC(CO)C(O)C(O)C7O)C(O)C(O)C6O)CC(O)C5(C)C4CCC23C)C1` (centres undefined) the figure was -5.38% (inactive); with `C/C(=N\Nc1ccc([N+](=O)[O-])cc1)c1ccc(-n2nncc2C(C)(C)C)cc1`, -9.74% (inactive); with `COC(=O)CSc1nccc(-c2cccs2)n1`, 0.01% (inactive).
For `O=C(Cc1ccc(Br)cc1)N1CCN(c2ccccn2)CC1` the value was 4.3% (inactive); for `Cc1ccc(-c2csc(SCC(=O)Nc3cc(C)on3)n2)cc1`, -2.51% (inactive).
Take `Oc1oc(-c2ccccc2Br)nc1/C=N/c1ccccn1`: the activation was 7.3% (inactive).
For `O=C(Oc1ccccc1)Oc1ccc2c(c1)oc(=O)c1ccccc12` the value was 48.7% (active); for `O=C(Cc1ccccc1)N1CCN(S(=O)(=O)c2ccc([N+](=O)[O-])cc2)CC1`, 7.91% (inactive).
With `COc1ccc(C(=O)Nc2ccc3nc(N4CCCCC4)cc(C)c3c2)cc1OC` the figure was 4.19% (inactive).
For `CCOC(=O)c1[nH]ncc1CN1CCCC(C(=O)c2ccc(OC)cc2C)C1` (centres undefined) the value was -2.32% (inactive).
As to `COC(=O)Cn1cc(C(=O)c2cccs2)c2ccccc21`, the activation was 25.2% (active).
For `O=C(COC(=O)c1ccncc1)c1ccccc1` the value was -2.8% (inactive); for `Cn1c(N)cc(-c2ccc(F)cc2)c(C#N)c1=O`, 1.85% (inactive).
Regarding `CN(C)S(=O)(=O)c1cccc(NC(=S)NCc2ccc3c(c2)OCO3)c1`, the activation is 4.42% (inactive).
For the compound `CC(=O)c1cccc(CN2CCC(CO)(Cc3ccccc3)CC2)c1`, the activation was 4.63% (inactive).
With `N#Cc1ccc(-c2ccc(Cl)cc2)nc1Oc1ccc(F)cc1` the figure was 322% (active); with `O=C(CNC(=O)COc1ccccc1)NCCc1ccccn1`, -3% (inactive); with `CCN(/N=C/c1ccccc1)c1cc(=O)n(C)c(=O)[nH]1`, -3.6% (inactive).
For the compound `COCCN(C(=O)CCC(=O)Nc1nccs1)C(C(=O)NC(C)(C)C)c1ccc(Cl)cc1` (centres undefined), the activation is 5.4% (inactive).
With `Cc1ccc2nc(-c3cccc(Br)c3)cc(C(=O)Nn3cnnc3)c2c1` the figure was -0.43% (inactive); with `O=C(CNS(=O)(=O)c1ccccc1)NCC(=O)OCc1ccccc1F`, -5.13% (inactive).
With `O=C(Oc1cccc(O)c1)C1CCCCC1` the figure was 1.13% (inactive); with `CCOc1ccc(CCNC(=O)CSc2cc(=O)n(C)c3ccc(Cl)cc23)cc1OCC`, 18.7% (inactive); with `CC(=O)c1ccc(-n2nnnc2SCC(=O)N2CCN(C(=O)c3ccco3)CC2)cc1`, -5.53% (inactive).
On to `CCC(=O)OCCNc1nc(-c2ccccc2)nc2ccccc12`, for which the activation was 0.25% (inactive).
For `O=C(NC(=S)Nc1cc(C(F)(F)F)ccc1N1CCOCC1)c1ccc(-c2cccc(Cl)c2)o1` the value was 2.85% (inactive); for `COc1cccc(-n2c(=O)c3c(C)c(C(=O)N(C)C)sc3n(CC(=O)NCCc3ccc(OC)c(OC)c3)c2=O)c1`, 9.15% (inactive).
For `Cc1cccc(NC(=O)Cn2c(=O)n(Cc3ccccc3)c(=O)c3c(C)c(C)sc32)c1` the value was 3.34% (inactive); for `COc1cc2c(cc1OC)CC1(CCCCC1)N=C2`, 0.25% (inactive).
Regarding `Cc1c(Cc2ccccc2)c(=O)oc2cc(OCC(N)=O)ccc12`, the activation is 4.43% (inactive).
Turning to `COC(=O)c1[nH]c2ccc(Br)cc2c1NC(=O)Oc1ccccc1`, the activation is 30% (active).
On to `Oc1cccc2ccc(/C=C/c3ccc(Br)s3)nc12`, for which the activation is -1.88% (inactive).
With `O=C(CSc1nc2c(cnn2-c2ccc(F)cc2)c(=O)[nH]1)N1CCCCCC1` the figure was 5.39% (inactive); with `CN1CCC(=NNC(=O)CN(c2cccc(Cl)c2)S(C)(=O)=O)CC1`, 10.8% (inactive); with `CC(=O)c1ccc(S(=O)(=O)N2CCN(c3nc4c(C)c(C)ccc4cc3C#N)CC2)cc1`, 32% (active).
For `O=C1OC(/C=C/c2ccccc2)=NC/1=C/c1ccco1` the value was 8.63% (inactive); for `COCCNC(=O)Cn1cc(C(=O)c2cccs2)c2ccccc21`, -7.11% (inactive).
For `CNC(=O)c1ccsc1NC(=O)c1ccc(S(=O)(=O)N2CCOCC2)cc1` the value was 14.3% (inactive); for `OCC1(CCc2ccccc2)CCN(Cc2ccc3nsnc3c2)CC1`, 39.5% (active); for `O=C(O)Cc1sc(-c2ccc(C(=O)O)cc2)nc1-c1ccccc1`, 10.9% (inactive).
Take `CCc1ccc(NC(=O)C(C)OC(=O)/C=C/c2cccc([N+](=O)[O-])c2)cc1` (centres undefined): the activation is 2.51% (inactive).
`CCOC(=O)N1CCC(NC(=O)COc2cc(=O)n(C)c3ccccc23)CC1`: the activation is -4.54% (inactive).
Regarding `CN(C)c1ccc(/C=N/N(Cc2ccccc2)c2ccccc2)cc1`, the activation is 11.9% (inactive).
With `CN(C)CCOc1ccc(Cl)cc1C(C)(C)C` the figure was 3.96% (inactive); with `CCN(CC)CCCNC(=O)c1cc(-c2cccc(Cl)c2)on1`, 0.37% (inactive).
For `COCC(=O)Nc1ccc(Br)cc1` the value was 0.8% (inactive).
`COc1cc(C(=S)N2CCOCC2)ccc1O`: the activation is 5.98% (inactive).
For `CCC(C)(C)NC(=O)C(c1cccc(OC)c1OC)N(CC(C)C)C(=O)CCC(=O)Nc1cc(C)on1` (centres undefined) the value was 7.07% (inactive).
On to `COC(C(=O)Nc1ccc(S(=O)(=O)Nc2ccc(C)c(C)c2)cc1)c1ccccc1` (centres undefined), for which the activation is -10.9% (inactive).
With `COc1ccc(C(=O)NCc2nnc(SCCOc3ccccc3)n2C)cc1` the figure was 0.32% (inactive).
In the case of `CN(C)c1ccc(N/C=C/C(=O)C(F)(F)F)cc1`, the activation was 39.6% (active).
For `CC(C(=O)N=Nc1c(O)n(C)c2ccc(Br)cc12)n1cnc2ccccc2c1=O` (centres undefined) the value was 2.86% (inactive).
Turning to `O=C1c2cccc(OCC(=O)N3N=C(c4cccs4)CC3c3ccc(F)cc3)c2CCN1Cc1ccccc1` (centres undefined), the activation was 0.84% (inactive).
For the compound `Cc1ccc(C(=O)COC(=O)CCN2C(=O)C3C4CC(C(Br)C4Br)C3C2=O)cc1` (centres undefined), the activation is 3.47% (inactive).
For `COc1ccc(N(CC(=O)NC2CCCC2)C(=O)CS(=O)CC(=O)Nc2ccc3c(c2)OCO3)cc1` (centres undefined) the value was -7.54% (inactive); for `C=CCn1c(-c2sc(-c3ccccc3)nc2C)n[nH]c1=S`, 7.03% (inactive); for `Cc1cccc2cc(C#N)c(N3CCCC3)nc12`, -7.68% (inactive).
For `N#Cc1ccsc1NC(=O)CN1CCN(S(=O)(=O)c2cc(Cl)ccc2Cl)CC1` the value was 0.56% (inactive).
For `CCOC(=O)C1CCN(C(=O)CSc2cc(=O)n(C)c3ccccc23)CC1` the value was 56.4% (active).
Turning to `Cc1nc(-c2ccccc2)sc1-c1nc(-c2ccccc2)ncc1S(=O)(=O)c1ccccc1`, the activation is 30% (active).
For `Cc1nc2ccccc2n1CC(=O)N/N=C/c1cccnc1` the value was 2.27% (inactive); for `COc1ccc2c(Cl)c(-c3nnco3)sc2c1`, 22.3% (active).
For `Cc1ccc(-n2[nH]c(C)c(/C=N/N3C(=O)c4cccc5cccc(c45)C3=O)c2=O)cc1` the value was 6.04% (inactive).
With `Cc1cc(C)nc(NC(=O)c2cccc([N+](=O)[O-])c2)c1` the figure was -5.12% (inactive).
For `Cc1n[nH]c(=O)nc1N/N=C/c1cccs1`, the activation is 3.35% (inactive).
With `COc1cc2c(cc1O)C(SC)=NC(C)(C)C2` the figure was 1.5% (inactive).
For `C=C(C)C1CC=C(C)/C(=N/NC(=O)CCCNc2cccc(C)c2)C1` (centres undefined) the value was 3.8% (inactive).
For `CC(C(=O)N1CCOCC1)N1c2cccc3cccc(c23)S1(=O)=O` (centres undefined) the value was 28.1% (active); for `Cn1c(-c2sccc2OCc2cccc(C(F)(F)F)c2)n[nH]c1=S`, 3.72% (inactive); for `COc1cccc(NC(=O)C(Sc2nc3ccccc3c(=O)n2CC(C)C)c2ccccc2)c1` (centres undefined), 1.13% (inactive).
In the case of `O=C(NCc1ccco1)c1cc(-c2cccnc2)nc2ccc(Cl)cc12`, the activation was 8.92% (inactive).
With `CN(C)c1ccnc(Oc2ccc(F)cc2)c1C#N` the figure was 7.04% (inactive); with `O=C(Cn1cc(C(=O)c2cccs2)c2ccccc21)NCc1cccs1`, -4.53% (inactive); with `O=C(Nc1ccc2cn[nH]c2c1)c1ccc(S(=O)(=O)N2CCOCC2)cc1`, 3.19% (inactive).
With `Cc1ccccc1Cn1nc(C)c(NC(=O)C(F)(F)F)c1C` the figure was -0.15% (inactive); with `COc1cc(SC#N)ccc1N=Cc1c(C)[nH]n(-c2ccc(C)cc2)c1=O`, 27.6% (active).
In the case of `COc1ccc2c(Cl)c(C(=O)NCc3ccco3)sc2c1`, the activation was 4.82% (inactive).
With `NS(=O)(=O)c1ccc(CCNC(=S)Nc2ccc(S(N)(=O)=O)cc2)cc1` the figure was 4.85% (inactive).
For `COc1ccc(NC(=S)NC2CCS(=O)(=O)C2)cc1` (centres undefined) the value was 6.88% (inactive); for `Cc1ccc(NC(=S)N(CCCN2CCC(C)CC2)Cc2ccco2)cc1`, -0.03% (inactive); for `N#Cc1c(N)nc2c(c1N)CC(C(F)(F)F)O2` (centres undefined), 2.19% (inactive).
For `Cc1cccc(OCc2ccc(C(=O)Nc3ccc(F)cc3)cc2)c1` the value was -0.72% (inactive); for `O=C(CSc1c2c(nc3ccc(Cl)cc13)CCCC2)NCc1ccco1`, 30.9% (active); for `O=C(Nc1ccc(N2CCN(C(=O)C3CC3)CC2)cc1)c1cccs1`, 4.68% (inactive).
Turning to `CCN(CC)CCCNC(=O)CCc1ccccc1`, the activation was 9.5% (inactive).

Source of the values: PubChem BioAssay AID1032 (The Scripps Research Institute Molecular Screening Center, 2008).
